Experimental data from PubChem BioAssay.

The compounds below were run on Human papillomavirus type 1a E7 protein (residues 1-88) (assay: HPV1a E7 small-molecule binders, primary screen, biochemical, small-molecule microarray, residues 1-88, 635 nm (AID 1129)). Details: small-molecule microarray binding, fluorescence 635 nm; higher = more signal.

First: O=C1C[C@]2(c3ccc([N+](=O)[O-])cc3)C(=O)N(C3CC3)c3cc(CO)ccc3[C@H]2N1C1CCCCC1
Second: COC(=O)[C@@]1(Cc2ccc(OC)cc2)[C@H]2c3cc(C(=O)N4CCCC4)n(CCn4cc([N+](=O)[O-])nc4C)c3C[C@H]2CN1C(=O)c1ccccc1
The composite z-score of the first is lower: -0.115 for the first, 1.2 for the second.

Going from `C=C(COC)/C(=C/C[C@@H](OC(C)=O)c1ccccc1OCCO)c1cnc2ccccc2c1` to `C=CCC(OC(C)=O)[C@@H]1[C@@H](N(Cc2cc3ccccc3o2)C(=O)c2cccc3ccccc23)c2cc(OCCCO)ccc2N1C(=O)c1ccc2ccccc2n1` (stereo partly specified), the composite z-score falls from 1.06 to -0.332.

Compared with `COCCOC(=O)N1C(=O)[C@@]2(c3cc(C#CC4(O)CCCCCC4)ccc31)[C@H](c1ccc(O)cc1)N1[C@H](c3ccccc3)[C@H](c3ccccc3)OC(=O)[C@H]1[C@@H]2C(=O)N1CCCCCCC1`, `COCCOC(=O)N1C(=O)[C@@]2(c3cc(C#CCCO)ccc31)[C@H](c1ccc(OCCO)cc1)N1[C@H](c3ccccc3)[C@H](c3ccccc3)OC(=O)[C@H]1[C@@H]2C(=O)N1CCCCCCC1` is higher in composite z-score: 1.19 for the first, 1.2 for the second.

Compared with `C=CCOC(=O)[C@@H]1[C@H]2C(=O)O[C@H](c3ccccc3)[C@H](c3ccccc3)N2[C@H](c2ccc(OCCOC(=O)[C@H]3C[C@H]4C(=O)N[C@@H](CCCCN(C)C)C(=O)N4[C@H]3c3ccc(O)cc3)cc2)[C@@]12C(=O)Nc1ccc(I)cc12`, `C=CCOC(=O)[C@H]1[C@@H]2C(=O)O[C@@H](c3ccccc3)[C@@H](c3ccccc3)N2[C@@H](c2ccc(OCCOC(=O)[C@@H]3C[C@@H]4C(=O)N[C@@H](CCCC[N+](C)(C)C)C(=O)N4[C@@H]3c3ccc(O)cc3)cc2)[C@]12C(=O)Nc1ccc(I)cc12` is lower in composite z-score: 1.17 for the first, 0.377 for the second.

First: COC(=O)C[C@H]1O[C@@]2(C[C@@H]1[Si](C)(C)C)C(=O)N(C)c1ccccc12
Second: COC(=O)[C@@]1(Cc2ccccc2)[C@H]2c3cc(C(=O)N(C)C)n(CCO)c3C[C@H]2CN1C(=O)c1ccccc1
The composite z-score of the first is lower: 0.643 for the first, 1.16 for the second.

First: CCCCCC1=C2CNC(CC(C)C)(C(=O)OC)C=C2C(C)C1=O (stereo unspecified)
Second: CN(C)CCCC[C@@H]1NC(=O)[C@H]2C[C@@H](C(=O)O)[C@@H](c3ccc(O)cc3)N2C1=O
The composite z-score of the first is lower: 1.17 for the first, 1.31 for the second.

Compared with `O=C1C=C(c2ccccc2)C(=O)C2=C1CC([C@H]1Oc3ccccc3S(=O)(=O)N3CCC[C@@H]13)=CC2`, `COC(=O)[C@@]1(Cc2ccc(F)cc2)[C@H]2c3cc(C(=O)N(C)C)n(CCc4ccc(O)c(O)c4)c3C[C@H]2CN1C(=O)c1ccccc1` is higher in composite z-score: 0.154 for the first, 1.18 for the second.

First: COCCOC(=O)N1C(=O)[C@@]2(c3cc(C#CCC(C(=O)OC)C(=O)OC)ccc31)[C@H](C(=O)Nc1nc3ccccc3s1)[C@H]1C(=O)O[C@H](c3ccccc3)[C@H](c3ccccc3)N1[C@@H]2c1ccc(O)cc1
Second: C=CCC(OC(C)=O)[C@@H]1[C@@H](N(Cc2ccc(-c3cccc(C(F)(F)F)c3)o2)C(=O)c2ccc(-c3ccccc3)cc2)c2cc(OCCCO)ccc2N1C(=O)c1ccc2ccccc2c1 (stereo partly specified)
The composite z-score of the first is higher: 1.21 for the first, -0.06 for the second.

Going from `Cc1ccc(S[C@]2(C(=O)NCCCN(C)C)CC(=O)N(Cc3ccccc3C(F)(F)F)[C@@H]2c2ccc(CO)cc2I)cc1` to `CCN(CC)c1ccc(N2CC=CC34O[C@@H]5C=CCCOC(=O)C5[C@H]3C(=O)N(C(C)CO)[C@@H]4C2=O)cc1` (stereo partly specified), the composite z-score rises from -0.0904 to 0.649.

Going from `CC(C)=CCCC(C)=CC(O)C1C=CC2C(=O)NC(=O)C2N1Nc1ccc(Cl)cc1Cl` (stereo unspecified) to `N#Cc1ccc(-c2cccc(=O)o2)cc1`, the composite z-score falls from 1.19 to 0.651.

Each compound was assayed against Focal adhesion kinase 1 (Homo sapiens) (UniProt Q05397) (assay: small-molecule microarray binders of FAK, primary screen, biochemical, 635/667 nm fluorescence, BSA, DTT (AID 1130;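 further: composite of spot emission at 667 nm and signal to noise over triplicate slides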)). Details: PTK2 binding, 635 nm fluorescence, higher = more signal.
Chain of Focal adhesion kinase 1 (Homo sapiens) (Q05397 whole entry, looked up): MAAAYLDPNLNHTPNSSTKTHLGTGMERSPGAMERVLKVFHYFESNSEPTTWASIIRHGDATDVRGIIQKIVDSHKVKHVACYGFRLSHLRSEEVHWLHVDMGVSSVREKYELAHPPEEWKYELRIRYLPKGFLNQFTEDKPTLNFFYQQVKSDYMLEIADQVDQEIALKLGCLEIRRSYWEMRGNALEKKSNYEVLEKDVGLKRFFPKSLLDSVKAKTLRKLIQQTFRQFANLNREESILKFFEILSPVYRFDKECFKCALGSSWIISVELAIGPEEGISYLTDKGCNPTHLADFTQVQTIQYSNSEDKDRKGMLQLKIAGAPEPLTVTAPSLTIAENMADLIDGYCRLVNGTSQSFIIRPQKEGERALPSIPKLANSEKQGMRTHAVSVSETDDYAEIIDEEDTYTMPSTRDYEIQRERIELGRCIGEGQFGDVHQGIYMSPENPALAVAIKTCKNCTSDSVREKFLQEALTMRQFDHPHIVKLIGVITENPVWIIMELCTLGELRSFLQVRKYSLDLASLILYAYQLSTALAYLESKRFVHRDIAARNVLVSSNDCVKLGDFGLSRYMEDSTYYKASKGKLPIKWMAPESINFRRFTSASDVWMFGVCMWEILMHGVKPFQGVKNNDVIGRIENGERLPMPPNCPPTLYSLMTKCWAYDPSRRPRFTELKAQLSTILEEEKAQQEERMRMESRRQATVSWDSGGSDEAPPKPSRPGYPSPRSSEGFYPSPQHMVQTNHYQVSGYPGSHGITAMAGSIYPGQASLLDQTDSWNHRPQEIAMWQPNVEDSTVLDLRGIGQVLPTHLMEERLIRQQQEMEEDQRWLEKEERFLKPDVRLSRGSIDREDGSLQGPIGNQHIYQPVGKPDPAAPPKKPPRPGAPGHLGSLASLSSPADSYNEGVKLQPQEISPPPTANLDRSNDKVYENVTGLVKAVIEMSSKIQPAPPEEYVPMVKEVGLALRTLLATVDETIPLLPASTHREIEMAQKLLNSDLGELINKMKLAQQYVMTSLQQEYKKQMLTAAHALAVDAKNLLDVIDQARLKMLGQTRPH

First: CCOC(=O)C[C@H]1[C@H](OC(=O)Cc2ccc3c(c2)OCO3)[C@@H](NC(=O)Cc2ccc(OC)cc2)c2cc(OCCCO)ccc2N1C(=O)Cc1ccc(OC)cc1
Second: CCOC(=O)C[C@H]1[C@H](OC(=O)Cc2ccc3c(c2)OCO3)[C@@H](NC(=O)c2ccc3ccccc3n2)c2cc(OCCCO)ccc2N1C(=O)Cc1ccc(OC)cc1
The composite z-score of the first is higher: -0.113 for the first, -0.307 for the second.

Going from `COC(=O)[C@@]1(Cc2ccccc2)[C@H]2c3cc(C(=O)N4CCCC4)n(Cc4ccc(OC)c(OC)c4)c3C[C@H]2CN1C(=O)c1ccccc1` to `COC(=O)[C@@]1(Cc2ccc(OC)cc2)[C@H]2c3cc(C(=O)N4CCCC4)n(Cc4c(CO)[nH]cc(C)c4=O)c3C[C@H]2CN1C(=O)c1ccccc1`, the composite z-score falls from 0.916 to 0.502.

First: [N-]=[N+]=Nc1ccccc1C[C@]1(C(=O)N2CCOCC2)N=C(c2ccc(OCCCO)cc2)O[C@H]1c1ccccc1N=[N+]=[N-]
Second: C=CCC(OC(C)=O)[C@@H]1[C@@H](N(Cc2cc3ccccc3o2)C(=O)c2cccc3ccccc23)c2cc(OCCCO)ccc2N1C(=O)c1ccc2ccccc2n1 (stereo partly specified)
The composite z-score of the first is higher: 1.08 for the first, 0.169 for the second.

First: CC(C)(C)N1CC=CC23O[C@@H]4/C=C\CCCOC(=O)C4[C@H]2C(=O)N(CCCO)[C@@H]3C1=O (stereo partly specified)
Second: CCN(CC)c1ccc(N2CC=CC34O[C@@H]5C=CCCOC(=O)C5[C@H]3C(=O)N(C(C)CO)[C@@H]4C2=O)cc1 (stereo partly specified)
The composite z-score of the first is lower: -0.572 for the first, 0.339 for the second.

First: COc1ccc(CCNC(=O)[C@@H]2c3ccccc3C(=O)N(Cc3ccccc3OC)[C@H]2c2ccc(CO)cc2)cc1
Second: O=C(NC1CC1)[C@@H]1c2ccccc2C(=O)N(Cc2cc(C(F)(F)F)cc(C(F)(F)F)c2)[C@H]1c1ccc(CO)cc1
The composite z-score of the first is higher: 0.347 for the first, 0.052 for the second.

Compared with `NC(=O)NCC#Cc1ccc2c(c1)[C@]1(C(=O)N2)[C@H](c2ccc(OCCO)cc2)N2[C@H](c3ccccc3)[C@H](c3ccccc3)OC(=O)[C@H]2[C@@H]1C(=O)O`, `O=C1O[C@H](c2ccccc2)[C@H](c2ccccc2)N2[C@H]1[C@@H](C(=O)O)[C@]1(C(=O)Nc3ccc(C#CCCO)cc31)[C@H]2c1ccc(OCCO)cc1` is higher in composite z-score: -0.333 for the first, 0.146 for the second.

First: COc1ccc(C(=O)Nc2ccc3c(c2)[C@@]2(O[C@H](CCO)[C@@H]([Si](C)(C)c4ccc(OC)cc4)[C@@H]2C)C(=O)N3Cc2ccccc2)cc1
Second: COCCOC(=O)N1C(=O)[C@@]2(c3cc(C#CCC(C(=O)OC)C(=O)OC)ccc31)[C@H](c1ccc(O)cc1)N1[C@H](c3ccccc3)[C@H](c3ccccc3)OC(=O)[C@H]1[C@@H]2C(=O)Nc1nc2ccccc2s1
The composite z-score of the first is lower: 0.397 for the first, 2.02 for the second.

Going from `COC(=O)C1=CC(CCCO)=CC(c2cccs2)N(Cc2cc3c(cc2Br)OCO3)C=C1C(=O)OC` (stereo unspecified) to `Cc1ccc(S[C@]2(C(=O)NCCCN(C)C)CC(=O)N(Cc3ccccc3C(F)(F)F)[C@@H]2c2ccc(CO)cc2I)cc1`, the composite z-score falls from 0.87 to 0.591.

Compared with `C=C(/C(=C/C[C@@H](OC(C)=O)c1cccc(OCCO)c1)c1cnc2ccccc2c1)C(C)C`, `C=C(COC)/C(=C/C[C@@H](OC(C)=O)c1ccccc1OCCO)c1cnc2ccccc2c1` is higher in composite z-score: 0.138 for the first, 0.423 for the second.

Compared with `O=C1C2C=CC(C(O)c3cccs3)N(Nc3ccc([N+](=O)[O-])cc3)C2C(=O)N1c1ccccc1` (stereo unspecified), `O=C1C[C@]2(c3ccc([N+](=O)[O-])cc3)C(=O)N(C3CC3)c3cc(CO)ccc3[C@H]2N1C1CCCCC1` is lower in composite z-score: 0.894 for the first, 0.0202 for the second.

Going from `C[N+](C)(C)CCCC[C@@H]1NC(=O)[C@H]2C[C@@H](C(=O)NCCCCCNC(=O)CS)[C@@H](c3cccc(OCCO)c3)N2C1=O` to `CN(C)CCCC[C@@H]1NC(=O)[C@H]2C[C@@H](C(=O)O)[C@@H](c3ccc(O)cc3)N2C1=O`, the composite z-score rises from 0.247 to 1.99.

Going from `COCCOC(=O)N1C(=O)[C@@]2(c3cc(C#CC4(O)CCCCCC4)ccc31)[C@H](c1ccc(O)cc1)N1[C@H](c3ccccc3)[C@H](c3ccccc3)OC(=O)[C@H]1[C@@H]2C(=O)N1CCCCCCC1` to `COCCOC(=O)N1C(=O)[C@@]2(c3cc(C#CCCO)ccc31)[C@H](c1ccc(OCCO)cc1)N1[C@H](c3ccccc3)[C@H](c3ccccc3)OC(=O)[C@H]1[C@@H]2C(=O)N1CCCCCCC1`, the composite z-score falls from 0.817 to 0.644.

Compared with `C=CCOC(=O)[C@@H]1[C@H]2C(=O)O[C@H](c3ccccc3)[C@H](c3ccccc3)N2[C@H](c2ccc(OCCOC(=O)[C@H]3C[C@H]4C(=O)N[C@@H](CCCCN(C)C)C(=O)N4[C@H]3c3ccc(O)cc3)cc2)[C@@]12C(=O)Nc1ccc(I)cc12`, `C=CCOC(=O)[C@H]1[C@@H]2C(=O)O[C@@H](c3ccccc3)[C@@H](c3ccccc3)N2[C@@H](c2ccc(OCCOC(=O)[C@@H]3C[C@@H]4C(=O)N[C@@H](CCCC[N+](C)(C)C)C(=O)N4[C@@H]3c3ccc(O)cc3)cc2)[C@]12C(=O)Nc1ccc(I)cc12` is lower in composite z-score: 1.03 for the first, 0.898 for the second.

Going from `COC(=O)C[C@H]1O[C@@]2(C[C@@H]1[Si](C)(C)C)C(=O)N(C)c1ccccc12` to `COC(=O)[C@@]1(Cc2ccccc2)[C@H]2c3cc(C(=O)N(C)C)n(CCO)c3C[C@H]2CN1C(=O)c1ccccc1`, the composite z-score rises from -0.203 to 1.89.

Going from `COC(=O)[C@@]1(Cc2ccc(OC)cc2)[C@H]2c3cc(C(=O)N4CCCC4)n(CCn4cc([N+](=O)[O-])nc4C)c3C[C@H]2CN1C(=O)c1ccccc1` to `COC(=O)[C@@]1(Cc2ccc(F)cc2)[C@H]2c3cc(C(=O)N(C)C)n(CCc4ccc(O)c(O)c4)c3C[C@H]2CN1C(=O)c1ccccc1`, the composite z-score falls from 1.07 to 0.512.

First: CCCCCC1=C2CNC(CC(C)C)(C(=O)OC)C=C2C(C)C1=O (stereo unspecified)
Second: CC(C)=CCCC(C)=CC(O)C1C=CC2C(=O)NC(=O)C2N1Nc1ccc(Cl)cc1Cl (stereo unspecified)
The composite z-score of the first is higher: 1.61 for the first, 1.15 for the second.

Compared with `O=C1C=C(c2ccccc2)C(=O)C2=C1CC([C@H]1Oc3ccccc3S(=O)(=O)N3CCC[C@@H]13)=CC2`, `C=CCC(OC(C)=O)[C@@H]1[C@@H](N(Cc2ccc(-c3cccc(C(F)(F)F)c3)o2)C(=O)c2ccc(-c3ccccc3)cc2)c2cc(OCCCO)ccc2N1C(=O)c1ccc2ccccc2c1` (stereo partly specified) is higher in composite z-score: -0.263 for the first, 0.0473 for the second.

Compared with `COCCOC(=O)N1C(=O)[C@@]2(c3cc(C#CCC(C(=O)OC)C(=O)OC)ccc31)[C@H](C(=O)Nc1nc3ccccc3s1)[C@H]1C(=O)O[C@H](c3ccccc3)[C@H](c3ccccc3)N1[C@@H]2c1ccc(O)cc1`, `N#Cc1ccc(-c2cccc(=O)o2)cc1` is lower in composite z-score: 0.235 for the first, 0.111 for the second.
